UCHL1 block: inhibitors of human UCHL1 deubiquitinase | inhibition, % at 20 µM | purified UCHL1, Ub-rhodamine cleavage fluorescence | AID 1645859 | P09936 | hit rate 0.2% among 47,000
USP10 inh: human USP10 deubiquitinase inhibition. hit rate 1.1% among 47,000. inhibition, % at 20 µM. AID 1645856. purified USP10, Ub-rhodamine fluorescence, 60 min. Q14694
USP8 inh: human USP8 deubiquitinase inhibition. P40818. purified USP8, Ub-rhodamine cleavage fluorescence, 30 min. inhibition, % at 20 µM. hit rate 4.2% among 47,000. AID 1645853
Target sequence (P40818 whole entry, looked up): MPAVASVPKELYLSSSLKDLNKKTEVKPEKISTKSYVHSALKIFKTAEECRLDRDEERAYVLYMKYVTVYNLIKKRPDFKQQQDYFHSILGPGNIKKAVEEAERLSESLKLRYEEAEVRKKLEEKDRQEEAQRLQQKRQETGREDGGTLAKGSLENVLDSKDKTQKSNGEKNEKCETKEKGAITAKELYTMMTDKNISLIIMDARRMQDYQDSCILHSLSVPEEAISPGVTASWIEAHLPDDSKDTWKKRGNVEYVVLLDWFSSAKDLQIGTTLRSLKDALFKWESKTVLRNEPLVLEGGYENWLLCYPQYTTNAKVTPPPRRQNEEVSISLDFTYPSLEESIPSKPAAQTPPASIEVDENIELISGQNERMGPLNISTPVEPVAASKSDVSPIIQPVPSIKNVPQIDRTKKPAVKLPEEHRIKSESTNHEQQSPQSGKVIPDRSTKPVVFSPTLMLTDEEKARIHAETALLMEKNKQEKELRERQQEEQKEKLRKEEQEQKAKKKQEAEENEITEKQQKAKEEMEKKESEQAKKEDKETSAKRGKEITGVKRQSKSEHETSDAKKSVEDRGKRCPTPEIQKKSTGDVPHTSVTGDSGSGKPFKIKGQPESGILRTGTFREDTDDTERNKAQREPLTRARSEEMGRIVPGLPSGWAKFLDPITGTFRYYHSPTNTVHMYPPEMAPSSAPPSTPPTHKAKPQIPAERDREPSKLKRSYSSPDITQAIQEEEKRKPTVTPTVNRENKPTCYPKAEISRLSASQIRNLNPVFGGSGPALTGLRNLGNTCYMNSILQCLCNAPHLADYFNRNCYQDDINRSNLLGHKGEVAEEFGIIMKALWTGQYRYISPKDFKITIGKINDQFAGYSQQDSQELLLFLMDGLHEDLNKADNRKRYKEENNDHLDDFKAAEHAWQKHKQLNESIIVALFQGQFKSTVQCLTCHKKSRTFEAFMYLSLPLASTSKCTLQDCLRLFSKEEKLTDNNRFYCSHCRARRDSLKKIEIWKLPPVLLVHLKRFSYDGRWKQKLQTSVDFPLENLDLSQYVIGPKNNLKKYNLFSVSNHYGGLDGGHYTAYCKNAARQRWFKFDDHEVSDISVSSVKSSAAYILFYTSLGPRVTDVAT
USP7 inh: blocks human USP7 ubiquitin-rhodamine cleavage; hit rate 0.3% among 47,000; inhibition, % at 20 µM; purified USP7, Ub-rhodamine cleavage fluorescence; AID 1645854; Q93009
* marks the source's active call; other numbers are inactive results; . = not tested or not shown. In the library only some 5% were active in any assay of this set; here they are far more common. Rule as the data show it: active = inhibition above about 30%; inactive = the rest.

SMILES	UCHL1 block	USP10 inh	USP8 inh	USP7 inh
Cc1noc(NS(=O)(=O)c2ccc(NC(=O)CSc3ccc4ccccc4c3)cc2)c1C	8.5	28.3	68.0*	13.2
Cc1nc2c(c(=O)[nH]1)CC[C@@H]1CN(C(=O)c3cccc4ncccc34)C[C@H]21	-2.5	-0.3	-7.8	-0.5
Cc1cc(C)cc(NC(=O)Cc2nnc3c(-c4nc(C5CC5)no4)cccn23)c1	-0.7	-0.5	2.2	0.3
O=C(Cn1cnc2c(cnn2-c2ccc(Cl)c(Cl)c2)c1=O)N1CCOCC1	0.1	-3.2	-0.2	-0.5
CCCn1c(NC(=O)Cc2ccc(OC)c(OC)c2)nc2ccccc21	1.7	-2.3	64.3*	-0.5
COc1ccc2cc3c(nc2c1)OC(=O)N(Cc1ccc(F)cc1)C3	-0.9	0.9	-36.8	6.5
N#Cc1ccc(NC(=O)Nc2cccn(Cc3ccccc3Br)c2=O)cc1	24.0	51.4*	90.3*	-49.2
O=C(CN(c1ccccc1)S(=O)(=O)c1ccccc1)Oc1cc(Cl)ccc1Cl	2.7	5.1	30.2*	5.6
Cc1cc2c(cc1CCc1cc3c(cc1C)OCO3)OCO2	-0.8	3.1	-6.3	2.2
CCCC(=O)Nc1ccc(Nc2cc(N3CCOCC3)nc(C)n2)cc1	-1.3	4.8	-21.8	3.0
N#Cc1cccc(NS(=O)(=O)c2ccc3c(c2)OCCO3)c1	-1.4	1.3	4.9	2.2
N#Cc1c2n(c(=O)n(CCOc3ccccc3F)c1=O)CCC2	-6.0	-4.6	33.1*	-10.6
COc1ccc(C(=O)NCc2nnc(SCC(=O)N3CCC(Cc4ccccc4)CC3)o2)cc1	0.2	7.0	-2.4	-4.0
CCn1cc(CNC(=O)c2ccc(C)s2)cn1	1.9	0.0	-0.9	0.3
CNC(=O)c1c2n(c3ncccc13)CC(C)N(C(=O)c1cccnc1)C2 (stereo unspecified)	2.0	0.0	11.6	5.6
Cc1c(C)n(-c2ccccc2)c2ncn(CC(=O)NC(C)c3ccccc3)c(=O)c12 (stereo unspecified)	6.0	19.8	20.4	7.9
COc1cc2c(cc1OC)C(COc1cc(C)cc(C)c1)NCC2 (stereo unspecified)	-12.5	-6.4	64.9*	-9.0
O=C(COc1ccc(N2CC(C(=O)NCc3ccccc3)CC2=O)cc1)Nc1ccccc1Cl (stereo unspecified)	-0.3	49.2*	59.4*	25.9
CCCCCNc1ncnc2c1CN(C1CCNCC1)C(=O)CN2C	-2.2	-1.0	-6.5	.
COc1cccc(-n2ccc(=O)c(-c3nc(-c4cccc(C)c4)no3)n2)c1	-12.4	-5.6	6.6	-9.5
Cc1nc(CNC(=O)c2ccc(-c3noc(C4CC4)n3)cc2)no1	-0.2	0.1	-3.1	-0.1
COc1ccc2c(CNCCC3=CCCCC3)c(C(=O)O)n(Cc3ccc(F)cc3)c2c1	4.1	10.2	3.5	-112.2
CC1=CN2C(=N)/C(=C/c3cn(Cc4ccc(Cl)cc4)c4ccccc34)C(=O)N=C2S1	-37.8	-9.4	-96.9	-136.8
CC(C)CC(=O)Nc1cc(=O)[nH]c2nc(-c3ccco3)nn12	-0.5	-4.1	0.3	1.8
Cn1c(=O)[nH]c(=O)c2c1nc(N1CCc3ccccc3C1)n2CCSc1nnnn1-c1ccccc1	-3.7	18.9	86.5*	-2.2
SMILES	UCHL1 block	USP10 inh	USP8 inh	USP7 inh
CSCCC(NC(=O)c1ccccc1)c1nc2ccccc2n1CC(=O)Nc1ccccc1 (stereo unspecified)	2.1	40.8*	46.5*	10.6
O=C(Cc1ccc(-n2c(=O)c3sccc3n(Cc3ccc(F)cc3)c2=O)cc1)NCCc1ccccc1	0.0	37.3*	23.0	22.3
COc1ccc(C2CC(=O)Nc3ccc4ccccc4c32)c(OC)c1OC (stereo unspecified)	1.8	3.1	7.2	0.2
COc1ccc(NC(=O)Cn2cc(C(=O)c3ccc(F)cc3)c(=O)c3cc(C)ccc32)cc1	7.7	41.5*	22.9	16.0
O=C(CSc1n[nH]c2nc3ccccc3n12)Nc1ccc2c(c1)OCCO2	0.8	2.1	-5.5	2.6
Cc1cn2nnc(C(=O)NC3CCc4ccccc43)c2c(=O)[nH]1 (stereo unspecified)	1.2	-7.3	63.5*	-1.0
Cc1cccc(C)c1NC(=O)C1(NC(=O)c2ccc(Br)cc2)CCCCC1	-0.1	8.1	43.2*	10.4
CSc1ccc(CNC(=O)Cn2nc(C)c3c(C)n(-c4ccccc4)nc3c2=O)cc1	17.9	45.9*	88.8*	20.5
COc1ccc(NC(=O)Cn2cc(C(=O)c3ccc(OC)cc3)c(=O)c3cc4c(cc32)OCCO4)cc1	5.7	5.8	44.4*	8.1
CC(Oc1ccccc1)c1nc2ccccc2n1CC(=O)N1CCc2ccccc21 (stereo unspecified)	1.6	1.6	10.0	-0.7
O=C(Cn1cnc2sc3c(c2c1=O)CCC3)N1CCc2ccccc21	0.0	-0.1	48.2*	-0.5
C/C(=C\Cc1c(O)cc(C)c(C=O)c1O)CC[C@@]1(C)[C@H](C)CCC(=O)[C@@H]1C	8.9	37.5*	13.4	10.2
Cc1ccc(NC(=O)Cn2cc(S(=O)(=O)c3ccccc3)c(=O)c3ccc(C)nc32)cc1	-15.0	-7.2	40.6*	-5.6
Cc1ccc(C(=O)c2cn(CC(=O)Nc3ccc(Cl)cc3)c3ccc(F)cc3c2=O)cc1	-4.2	14.9	60.4*	1.8
CC(NC(=O)c1ccccc1)c1nc2ccccc2n1CC(=O)Nc1ccc(OC(F)(F)F)cc1 (stereo unspecified)	4.3	14.3	33.4*	9.2
N#Cc1cccc(NC(=O)Cn2cccc(-c3nc(-c4ccccc4)no3)c2=O)c1	-28.7	-5.5	22.6	-21.8
O=C(CSc1n[nH]c2nc3ccccc3n12)Nc1ccc2c(c1)OCO2	3.0	10.4	30.3*	3.9
COc1ccccc1NC(=O)Cn1cc(C(=O)c2ccc(C)cc2)c(=O)c2cc(C)ccc21	2.8	0.0	16.5	8.4
COc1cc(OC)c2cc(C(=O)N[C@@H](Cc3ccccc3)C(=O)O)n(C)c2c1	1.7	5.6	58.4*	0.0
Cc1ccnc(SCc2cc(=O)c(OC(=O)c3c(F)cccc3Cl)co2)n1	6.2	0.3	31.1*	8.1
COc1ccc(NS(=O)(=O)c2ccc(Cl)c(NC(=O)CC(=O)c3ccc([N+](=O)[O-])cc3)c2)cc1	0.0	23.6	37.1*	-1.5
COc1cccc(S(=O)(=O)N2CC[C@@H]3[C@H]2C(=O)N(C)[C@@H](C)C(=O)N3C)c1	1.6	0.1	31.7*	6.2
Cc1cccc(-c2nc3n(CC(=O)Nc4ccc(Cl)cc4)c(C)cc(=O)n3n2)c1	0.4	13.0	8.2	11.3
